Experimental data reported in PubChem BioAssay (NCATS).
Where “and” joins values, the source holds several entries; their conditions need not be identical. Equal values may be shown once. Inconclusive results are not listed. Where a call stands in place of a potency, no number is given. Calls of active or inactive are those of the source. Calls follow the shape of the dose curve; as a rule, active = well fitted cell-killing curve with a large enough effect; inconclusive = small, poorly fitted or top-dose-only effect; inactive = flat fitted curve, though single readings scatter.

Experiment: MultiTox-Fluor Cytotoxicity Assay - LYMP1-003 - Live Cells (AID 962);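 also: cells exposed to compound for 16 hours at 37 °C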; also: potency is read from the fitted curve at half-maximal effect
Conditions: LYMP1-003 lymphoblastoid cells, MultiTox-Fluor live-cell protease fluorescence; series mostly up to 92.2 µM
Outline: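 qHTS, 1536-well; 2500 cells/well LYMP1-003; 5 hr 37 C settle; cpd 16 hr 37 C; MultiTox-Fluor reagent 60 min RT; live-cell protease fluor. 405/510; Hill-fit AC50; tetraoctylammonium bromide pos. ctrl.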

Structure (SMILES) | Potency
CCCN(CCC)C(=O)SCC | inactive
COc1ccc2nc(N)sc2c1 | inactive
ClCCCl | inactive
CCC(O)OC(O)CC (stereo not drawn) | inactive
C=Cc1ccccc1Cl | inactive
c1ccc2c(c1)c1cccc3ccc4cccc2c4c31 | inactive
Cc1cccc([N+](=O)[O-])c1C | inactive
CCCCCCCCO | inactive
CC(C)=CCCC(C)CCO (stereo not drawn) | inactive
O=[N+]([O-])c1cccc(Cl)c1Cl | inactive
CCO[Si](CCCN)(OCC)OCC | inactive
Clc1cc(Cl)c(Cl)cc1Cl | inactive
CCO | inactive
C=CC(=O)OCCOCCOCCOCCOC(=O)C=C | 25.1 µM (active) and 31.6 µM (active)
Clc1cc(Cl)c(Cl)c(Cl)c1Cl | inactive
CCCCC(CC)CN (stereo not drawn) | inactive
O=NO | inactive
c1ccc2c(c1)[nH]c1ccccc12 | inactive
OCCNCCO | inactive
Nc1ccc(Cl)cc1Cl | inactive
CCC(C)c1ccccc1O (stereo not drawn) | inactive
CC1=CC(C)(C)Nc2ccccc21 | inactive
CN(C)C=O | inactive
Cc1ccc(N)c([N+](=O)[O-])c1 | inactive
CCCCOCCO | inactive
CC(=O)OC/C=C(\C)CCC=C(C)C | inactive

Experiment: Cell Viability - LYMP1-003 - Assay at 24 hr (AID 963); also: potency is read from the fitted curve at half-maximal effect
Conditions: LYMP1-003 lymphoblastoid cell viability; series mostly up to 92.2 µM
Outline: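 Cells seeded at 2500/well, 5 hr at 37 C; compounds added; 24 hr at 37 C; CellTiter-Glo added, 30 min room temperature; luminescence read. Decrease in ATP taken as cytotoxicity, AC50 from Hill modelling.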

Structure (SMILES) | Potency
CCCN(CCC)C(=O)SCC | inactive
COc1ccc2nc(N)sc2c1 | inactive
ClCCCl | inactive
CCC(O)OC(O)CC (stereo not drawn) | inactive
C=Cc1ccccc1Cl | inactive
c1ccc2c(c1)c1cccc3ccc4cccc2c4c31 | inactive
Cc1cccc([N+](=O)[O-])c1C | inactive
CCCCCCCCO | inactive
CC(C)=CCCC(C)CCO (stereo not drawn) | inactive
O=[N+]([O-])c1cccc(Cl)c1Cl | inactive
CCO[Si](CCCN)(OCC)OCC | inactive
Clc1cc(Cl)c(Cl)cc1Cl | inactive
CCO | inactive
C=CC(=O)OCCOCCOCCOCCOC(=O)C=C | 31.6 µM (active) and 39.8 µM (active)
Clc1cc(Cl)c(Cl)c(Cl)c1Cl | inactive
CCCCC(CC)CN (stereo not drawn) | inactive
O=NO | inactive
c1ccc2c(c1)[nH]c1ccccc12 | inactive
OCCNCCO | inactive
Nc1ccc(Cl)cc1Cl | inactive
CCC(C)c1ccccc1O (stereo not drawn) | inactive
CC1=CC(C)(C)Nc2ccccc21 | inactive
CN(C)C=O | inactive
Cc1ccc(N)c([N+](=O)[O-])c1 | inactive
CCCCOCCO | inactive
CC(=O)OC/C=C(\C)CCC=C(C)C | inactive

Experiment: Cell Viability - LYMP1-003 - Assay at 40 hr (AID 964); also: nearly all actives have a fitted effect of over 60% in size
Conditions: LYMP1-003 lymphoblastoid viability; series mostly up to 92.2 µM
Outline: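 Cells were seeded at 2500 per well and incubated 5 hr at 37 C. Compounds were added across a concentration series and left 40 hr at 37 C. CellTiter-Glo was added for 30 min at room temperature before luminescence reading.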

Structure (SMILES) | Potency
CCCN(CCC)C(=O)SCC | inactive
COc1ccc2nc(N)sc2c1 | inactive
ClCCCl | inactive
CCC(O)OC(O)CC (stereo not drawn) | inactive
C=Cc1ccccc1Cl | inactive
c1ccc2c(c1)c1cccc3ccc4cccc2c4c31 | inactive
Cc1cccc([N+](=O)[O-])c1C | inactive
CCCCCCCCO | inactive
CC(C)=CCCC(C)CCO (stereo not drawn) | inactive
O=[N+]([O-])c1cccc(Cl)c1Cl | inactive
CCO[Si](CCCN)(OCC)OCC | inactive
